Compound activity (PubChem BioAssay)
This is a sample that favours compounds with a hit; in the whole collection about 15% have one here.
RORg inh = blocks mouse ROR gamma transcriptional activity; P51450; Drosophila S2 Gal4-RORgamma UAS-luciferase reporter, 20 h; Potency, µM (top dose mostly 53.6 µM), without a hit: top-dose activity change, negative = inhibition, most hits filed as inhibitors; hit rate 5.4% among 310,000; AID 2551; also: nearly all actives have a fitted effect of over 60% in size
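Read-out: Photinus luciferase luminescence; inhibitors lower reporter signal. Insect Schneider cells with Gal4-ROR gamma fusion under metallothionein promoter, UAS reporter; 700 uM final copper sulfate induction, 20 hr, ambient temperature.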
TDP1 cell CPT = growth inhibition of DT40 Tdp1-/-;hTDP1 cells with camptothecin (screen for TDP1 inhibitors) | Potency, µM (highest dose often 46.2 µM), for the others: at the top dose activity change, negative = growth inhibition, usual class: inhibitors | hit rate 12% among 420,000 | chicken DT40 Tdp1-/-;hTDP1 cells + 20 nM CPT, ATP luminescence, 48 h; also: nearly all actives have a fitted effect of over 55% in size
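Chicken DT40 Tdp1-/- cells complemented with human TDP1, 400 cells/well, exposed to compounds plus 20 nM camptothecin for at least 48 h at 37 C; viability read as ATP content by CellTiter-Glo luminescence.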
ELG1 DNA repair = blocks ELG1-dependent DNA repair in HEK293T cells; AID 504467; HEK293T ELG1-luciferase reporter, luminescence, 16 h; DNA damage induced by 5-fluorouridine; hit rate 2.3% among 330,000; Potency, µM (top dose mostly 46.1 µM), without a hit: at the top dose activity change, negative = inhibition, usual class: inhibitors; also: nearly all actives have a fitted effect of over 55% in size
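Cells (2,000 per well) received 5-fluorouridine plus test compound or DMSO and were incubated 16 hr at 37 °C, 5% CO2. Luciferase activity was read by luminescence 30 min after ONE-Glo addition; signal suppression marked inhibition of damage-induced ELG1 function.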
DT40 TDP1 no CPT = qHTS for Inhibitors of human tyrosyl-DNA phosphodiesterase 1 (TDP1): qHTS in cells in absence of CPT. DT40 Tdp1-/- hTDP1 cells, no CPT, ATP luminescence, 48 h. Potency, µM (series often up to 46.2 µM), for the others: top-dose activity change, negative = growth inhibition, usual class: inhibitors. hit rate 15% among 420,000. AID 686978, 2013; also: nearly all actives have a fitted effect of over 55% in size
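Chicken DT40 Tdp1-/- cells stably complemented with human TDP1 were seeded at 400 cells/well with DMSO in place of 20 nM camptothecin. After compound pinning, cells grew at least 48 hr at 37 °C; viability read by CellTiter-Glo luminescence.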
ALOX12 inh = inhibitors of human 12S-lipoxygenase ALOX12. P18054. purified 12hLO, xylenol orange hydroperoxide absorbance. Potency, µM (titrated, usually from 108 µM), for inactives: at the top dose activity change, negative = inhibition, hits mostly inhibitors. hit rate 1.1% among 580,000
Target sequence (P18054 whole entry, looked up): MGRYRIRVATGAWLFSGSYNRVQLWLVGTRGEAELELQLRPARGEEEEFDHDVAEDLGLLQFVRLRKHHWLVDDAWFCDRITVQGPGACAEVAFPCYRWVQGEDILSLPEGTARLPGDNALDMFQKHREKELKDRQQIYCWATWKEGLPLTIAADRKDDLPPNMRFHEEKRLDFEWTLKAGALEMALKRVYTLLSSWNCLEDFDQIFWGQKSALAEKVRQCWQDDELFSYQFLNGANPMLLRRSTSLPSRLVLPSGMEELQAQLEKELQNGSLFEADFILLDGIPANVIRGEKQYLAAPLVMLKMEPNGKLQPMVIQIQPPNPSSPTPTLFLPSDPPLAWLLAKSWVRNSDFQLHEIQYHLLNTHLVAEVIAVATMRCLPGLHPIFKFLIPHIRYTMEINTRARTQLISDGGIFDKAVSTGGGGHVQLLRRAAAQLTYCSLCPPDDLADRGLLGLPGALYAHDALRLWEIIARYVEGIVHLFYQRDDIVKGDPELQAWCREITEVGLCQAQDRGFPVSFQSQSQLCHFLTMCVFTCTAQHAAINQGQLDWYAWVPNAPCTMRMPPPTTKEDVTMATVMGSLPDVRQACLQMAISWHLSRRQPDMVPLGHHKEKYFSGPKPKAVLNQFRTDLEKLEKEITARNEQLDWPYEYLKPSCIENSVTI
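Purified human 12hLO (150 nM final) in 25 mM Hepes, 0.01% Triton X-100, pH 7.0 was preincubated 15 min at room temperature with compound. Then 40 uM arachidonic acid was added, 30 min. Hydroperoxide was read by Fe-XO absorbance ratio 573/405 nm.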
VP16 counter = Gal4-VP16 reporter inhibition counter-screen. Drosophila S2 Gal4-VP16 UAS-luciferase, luminescence, 20 h. hit rate 3.5% among 310,000. Potency, µM (series often up to 53.6 µM), for the others: top-dose activity, negative = inhibition, most hits filed as inhibitors;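 also: Gal4-VP16 expression switched on by copper sulfate through the metallothionein promoter; nearly all actives have a fitted effect of over 50% in size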
ELG1 FLuc counter = luciferase inhibition in cell-free luciferin readout for ELG1 hits; shares compounds with ELG1 DNA repair; cell-free firefly luciferase luminescence counter-screen, ViewLux; Potency, µM (doses to about 46.1 µM), inactives show at the highest dose activity change, negative = inhibition, most hits filed as inhibitors; hit rate 3% among 350
ELG1 Luc conf = inhibits ELG1-dependent DNA repair in HEK293T cells, confirmed; shares compounds with ELG1 DNA repair; HEK293T ELG1-luciferase levels, luminescence; cells co-treated with 5-fluorouridine; Potency, µM (series often up to 46.1 µM), for inactives: at the top dose activity change, negative = inhibition, most hits filed as inhibitors; hit rate 68% among 670; also: nearly all actives have a fitted effect of over 55% in size
ELG1 MMS Luc = MMS-stimulated human ELG1 repair inhibition, confirmed. shares compounds with ELG1 DNA repair. HEK293T luciferase-tagged ELG1 level, MMS stimulated. Potency, µM (titrated, usually from 46.1 µM), without a hit: at the top dose activity change, negative = inhibition, usual class: inhibitors. hit rate 53% among 670. AID 624249; also: nearly all actives have a fitted effect of over 60% in size
ELG1 5-FU = confirmation of ELG1 repair inhibitors: viability with 5FU. shares compounds with ELG1 DNA repair. cell viability with 5-FU, ELG1-dependent repair. Potency, µM (highest dose often 46.1 µM), for inactives: top-dose activity change, negative = viability loss, actives largely listed as cytotoxic. 670 tested, under 10 active;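 also: ELG1-luc HEK293T cells cotreated with 5-fluorouridine at 10 µM final; viability measured 16 h after compound addition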
ELG1 MMS cell = confirmation of ELG1 repair inhibitors: viability with MMS; shares compounds with ELG1 DNA repair; Cell viability with MMS, ELG1-dependent DNA repair; AID 624251; hit rate 33% among 670; Potency, µM (doses to about 46.1 µM), for inactives: at the top dose activity change, negative = viability loss, hits mostly cytotoxic;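 also: ELG1-luc HEK293T cells co-treated with 10 µM MMS; viability read 16 h after compound addition; nearly all actives have a fitted effect of over 60% in size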
ELG1 unstim viab = affects unstimulated cell viability, ELG1 hit counter-screen; Potency, µM (top dose mostly 45.9 µM), for inactives: at the highest dose activity change, negative = loss of viability, most hits filed as cytotoxic; AID 624252; cell viability counter-screen, unstimulated, luminescence; hit rate 8% among 900; shares compounds with ELG1 DNA repair;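 also: compound exposure lasted 16 hours before reading; nearly all actives have a fitted effect of over 55% in size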
FLuc enzyme = counter-screen for ELG1 repair inhibitors: firefly luciferase inhibition; Potency, µM (series often up to 57.5 µM), without a hit: top-dose activity, negative = inhibition, actives largely listed as inhibitors; shares compounds with ELG1 DNA repair; purified firefly luciferase, luminescence counter-screen; AID 624253; hit rate 10% among 350
* = called active by the depositor; ? = inconclusive; · = no result shown. Calls follow the shape of the dose curve; as a rule, active = well fitted curve in the direction sought with a large enough effect; inconclusive = small, poorly fitted or top-dose-only effect, or another doubt; inactive = no such curve, though single readings can be large; an effect the other way counts as inactive or inconclusive. % is scaled to controls: 0 for no effect and ±100 for the full control effect; potency is read from the fitted curve at half-maximal effect.

SMILES | RORg inh | TDP1 cell CPT | ELG1 DNA repair | DT40 TDP1 no CPT | ALOX12 inh | VP16 counter | ELG1 Luc conf | ELG1 MMS Luc | ELG1 5-FU | ELG1 MMS cell | ELG1 unstim viab | others
O=C(Nc1ccc(Br)cc1)c1cccc(-n2cnnn2)c1 | ? | ? | ? | -13% | -8% | -4% | · | · | · | · | ·
COc1cccc(NC(=O)COC(=O)c2sccc2C)c1 | · | -15% | ? | -26% | -6% | · | · | · | · | · | -4%
COCCCNc1nc2cc(OC)c(OC)cc2c2nc(-c3ccccc3)nn12 | 4% | 15µM* | 4.1µM* | 7.3µM* | 7% | -1% | 2.2µM* | ? | ? | -10% | ?
Cc1cc(C)c2nc(N3CCN(C(=O)c4ccco4)CC3)sc2c1 | · | -3% | ? | -3% | -34% | · | · | · | · | · | ·
CN(CC(=O)Nc1ccccc1Br)C(=O)c1ccc(-c2ccc(Cl)cc2)o1 | ? | ? | 0.37µM* | ? | -1% | 5.6µM* | ? | 22µM* | -8% | 25µM* | ? | ELG1 FLuc counter=16%;FLuc enzyme=21µM*
O=C(/C=C/c1ccc2c(c1)OCO2)NC1CCCC1 | ? | 1% | ? | -2% | -21% | 1% | · | · | · | · | ·
Cc1ccc2c(c1)cc(CN(Cc1cccnc1)C(=O)c1ccccc1)c1nnnn12 | 8% | -10% | ? | 0% | -2% | -5% | · | · | · | · | ·
CCOc1ccc(C(C(=O)NC2CCCC2)N(C(=O)c2snc(C(N)=O)c2N)c2cccc(O)c2)cc1 (stereo not drawn) | 0% | ? | 4.6µM* | 16µM* | -11% | 5% | 2µM* | ? | ? | -8% | ?
CSc1sc(-c2ccnc(SCCS(C)(=O)=O)n2)c(-c2ccccc2)c1C#N | 12% | ? | 4.6µM* | 18µM* | 0% | -26% | 3.1µM* | 0.56µM* | 1% | 0.63µM* | ?
COc1ccc(Cn2c(=O)[nH]c3cc(C(=O)N4CCN(c5ccccc5)CC4)ccc3c2=O)cc1 | 0% | -8% | 8% | ? | -21% | 0% | · | · | · | · | ·
